Data as given in PubChem BioAssay (EPA / NIEHS).
Activity calls are given as the source filed them. The calls were made as follows: active = hit-call score of the fitted dose curve at least 0.9, where 1 is the maximum; inactive = score below 0.9.

read-out: Matrix Metallopeptidase 1 (MMP1), MMP1 (gene 4312); assay: BSK_BF4T_MMP1: BioMAP Diversity Plus: BF4T Assay for Matrix Metallopeptidase 1 (MMP1) Biomarker Activity (AID 2284270); conditions: primary human bronchial epithelial cells with fibroblasts
Method: BSK_BF4T is a cell-based, multiplexed-readout assay that uses bronchial epithelial cells and dermal fibroblasts, a human vascular primary cell, with measurements taken at 24 hours after chemical dosing in a microplate: 96-well plate.BSK_BF4T_MMP1 is an assay component measured in the BSK_BF4T assay. It measures MMP-1 antibody related to regulation of gene expression using ELISA technology.Data from the assay component BSK_BF4T_MMP1 was analyzed at the endpoint, BSK_BF4T_MMP1, in the positive analysis fitting direction relative to DMSO as the negative control and baseline of activity. Using a type of binding reporter, gain or loss-of-signal activity can be used to understand protein changes. To generalize the intended target to other relatable targets, this assay endpoint is annotated to the 'protease' intended target family, where the subfamily is 'matrix metalloproteinase'.
The levels of cell surface (or secreted, indicated by the prefix "s") biomarker endpoints were measured by ELISA. Overt cytotoxicity to cells in confluent adherent cultures (all systems other than the BT system) was assessed by measuring total protein levels using sulforhodamine B (SRB) staining in parallel cultures at the time of biomarker measurements, indicated as SRB endpoints. For proliferation assays for adherent cell types, individual cell types are cultured at sub-confluence and relative cell numbers quantified by SRB staining at time points optimized for each system (48 h: 3C and CASM3C systems; 72 h: BT and HDF3CGF systems; 96 h: SAg system). SRB was performed by staining cells with 0.1% SRB after fixation with 10% TCA and reading wells at 560 nm.Viability and proliferation of PBMC (T cells) was quantified by Alamar Blue reduction for the SAg and BT systems. For PBMC viability (referred to as PBMC Cytotoxicity within the assay endpoint names), cells were plated (75,000/well in a 96-well plate) and then chemical samples added for 1 h before addition of activators, SEB and TSST-1 (20 ng/mL final concentration each). Cells were incubated for 90 h. Then, Alamar Blue (20 uL/well) (Invitrogen, Cat DAL1100) was added for 6 h, and the plates were read with a fluorescence microplate reader at 546/580 nm (excitation/emission). For PBMC proliferation, cells were plated and activated as above but incubated for only 16 h prior to addition of Alamar Blue. Plates were read after 6 h.

| SMILES | outcome |
| --- | --- |
| FC(F)=C(F)C(F)(F)C(F)(F)C(F)(F)C(F)(F)C(F)(F)C(F)(F)F | inactive |
| C[Si](C)(C)C(F)(F)C(F)(F)C(F)(F)F | inactive |
| O=S(=O)(O)CCC(F)(F)C(F)(F)C(F)(F)C(F)(F)C(F)(F)C(F)(F)F | inactive |
| NCC(F)(F)C(F)(F)C(F)(F)C(F)(F)F | inactive |
| FC(F)(F)C(F)(F)C(F)(F)C(F)(F)C(F)(F)C(F)(F)I | inactive |
| OC(O)(C(F)C(O)(O)C(F)(F)F)C(F)(F)F | inactive |
| FC(F)C(F)(F)COCC1CO1 (stereo not given) | inactive |
| FC(F)(F)COC(OCC(F)(F)F)OCC(F)(F)F | inactive |
| O=C(Cl)C(F)(F)C(F)(F)C(F)(F)C(=O)Cl | inactive |
| OCCC(F)(F)C(F)(F)C(F)(F)C(F)(F)F | inactive |
